34 compounds from PubChem BioAssay AID1345085 (National Center for Advancing Translational Sciences (NCATS), 2018) can be followed below.

Records with an inconclusive call do not appear. Active and inactive are the calls of the source. Calls follow the shape of the dose curve; as a rule, active = well fitted cell-killing curve with a large enough effect; inconclusive = small, poorly fitted or top-dose-only effect, or effect the other way; inactive = no such curve, though single readings can be large or run the other way. *1 amine or outer side, *2 acyl side, *3 side chain or, on linkers, in order; H or OH if unused. Where a SMILES comes first, the peptide text is derived from it. Bridges are numbered along the chain shown (N, C = ends). Roman numbers before positions name the chains, in order. [ ]: non-standard residue; d: D form. Actinocin(9to1) = Cc1c2oc3c(C)ccc(C(=O)[*:1])c3nc-2c(C(=O)[*:2])c(N)c1=O; NMeV = CN[C@H](C(=O)O)C(C)C; Sar = CNCC(=O)O
% is scaled to controls: 0 for no effect and ±100 for the full control effect; potency is read from the fitted curve at half-maximal effect.

The subject of the assay is CASKI. Nature of the assay: Confirmatory qHTS for gynecologic anti-cancer compounds from libraries of approved drugs and bioactive compounds. Also: nearly all actives have a fitted effect of over 55% in size. Particulars: gynecologic cancer cell panel viability, ATPlite luminescence, 48 h; series mostly up to 57.6 µM; activity change, negative = viability loss: at the top concentration. Put shortly:
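IC50 values derive from an ATPlite ATP-content luminescence assay following 48 h treatment at 37 C. Each compound ran as an 11-concentration, threefold series (57.5 uM to 0.977 nM); HEK 293T served as control line for selectivity index.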
Turning to `Cc1ccc(C(=O)N(CCCN)C(c2oc3cc(Cl)ccc3c(=O)c2Cc2ccccc2)C(C)C)cc1` (centres undefined), the Potency was 27.3 µM (active).
For the compound `CN[C@@H](C)C(=O)N[C@H]1CN(C(=O)CC(C)C)CC[C@H]2CC[C@@H](C(=O)NC(c3ccccc3)c3ccccc3)N2C1=O`, the “activity change, negative = viability loss” value was -16.4% (inactive).
Take `CC(=O)c1cnc2ccc(-c3cc(Cl)c(O)c(Cl)c3)nc2c1NC1CCC(CN(C)C)CC1` (centres undefined): the Potency is 0.559 µM (active).
Same read-out and setting: with `COc1cc(Nc2c(C#N)cnc3cc(OCCCN4CCN(C)CC4)c(OC)cc23)c(Cl)cc1Cl` the figure was 24.3 µM (active).
Regarding `CC(=O)NCC(=O)N1C2CCC1c1cc(Nc3ncc(C(F)(F)F)c(NC4CCC4)n3)ccc12` (centres undefined), the Potency was 9.68 µM (active).
With `CNc1nc(Nc2ccc(C(=O)N3CCOCC3)cc2OC)ncc1Cl`, the “activity change, negative = viability loss” value is -19.4% (inactive).
Same read-out and setting: with `CN(C)C(CCOc1cccc2ccccc12)c1ccccc1` (centres undefined) the figure was -2.64% (inactive).
Regarding `c1nc2nc(Nc3ccc(N4CCOCC4)cc3)nc(NC3CCCCC3)c2[nH]1`, the Potency is 7.49 µM (active).
In the case of `CN(C)/N=N/c1nc[nH]c1C(N)=O`, the “activity change, negative = viability loss” value is -20.5% (inactive).
In the case of `COc1cccc2c1C(=O)c1c(O)c3c(c(O)c1C2=O)C[C@@](O)(C(=O)CO)C[C@@H]3O[C@H]1C[C@H](N)[C@H](O)[C@H](C)O1`, the Potency was 8.63 µM (active).
On the same count and under the same terms, for `O=C(NOCC1CC1)c1ccc(F)c(F)c1Nc1ccc(I)cc1Cl` the value was 21.7 µM (active); for `CCc1nc(C(N)=O)c(Nc2ccc(N3CCC(N4CCN(C)CC4)CC3)c(OC)c2)nc1NC1CCOCC1`, 11.9 µM (active).
On the same count and under the same terms, for `Cc1ccc(C(N)=O)cc1Nc1nccc(-c2cn(C(C)C)c3cnccc23)n1` the value was 17.2 µM (active); for `Cc1cc(Nc2cc(N3CCN(C)CC3)nc(/C=C/c3ccccc3)n2)n[nH]1`, 19.3 µM (active).
On the same count and under the same terms, with `Cc1nc(NC(=O)N2CCCC2C(N)=O)sc1-c1ccnc(C(C)(C)C(F)(F)F)c1` (centres undefined) the figure was 7.69 µM (active).
For `CCC1C(=O)N(C)c2cnc(Nc3ccc(C(=O)NC4CCC(N5CCN(CC6CC6)CC5)CC4)cc3OC)nc2N1C(C)C` (centres undefined), the Potency is 6.11 µM (active).
As to `CNC(=O)c1nn(C)c2c1C(C)(C)Cc1cnc(Nc3ccc(N4CCN(C)CC4)cc3)nc1-2`, the Potency is 10.9 µM (active).
As for `Oc1cn2c(n1)Nc1ccc(Cl)c(Cl)c1C2`, the “activity change, negative = viability loss” value is -3.46% [at 19.5 µM] (inactive).
In the case of `CC[C@@]1(O)C(=O)OCc2c1cc1n(c2=O)Cc2cc3cc(O)ccc3nc2-1`, the Potency is 0.243 µM (active).
Same read-out and setting: with `Cc1c2oc3c(C)ccc(C(=O)N[C@@H]4C(=O)N[C@H](C(C)C)C(=O)N5CCC[C@H]5C(=O)N(C)CC(=O)N(C)[C@@H](C(C)C)C(=O)O[C@@H]4C)c3nc-2c(C(=O)N[C@@H]2C(=O)N[C@H](C(C)C)C(=O)N3CCC[C@H]3C(=O)N(C)CC(=O)N(C)[C@@H](C(C)C)C(=O)O[C@@H]2C)c(N)c1=O` (I: T[dV]P[Sar][NMeV] / II: T[dV]P[Sar][NMeV]; ester I:1-I:C, II:1-II:C; linker I:N-II:N via Actinocin(9to1)) the figure was 0.611 µM (active).
For `COC(=O)c1ccc2c(C(=Nc3ccc(N(C)C(=O)CN4CCN(C)CC4)cc3)c3ccccc3)c(O)[nH]c2c1`, the “activity change, negative = viability loss” value was -13.2% (inactive).
On to `Cc1nc(Nc2n[nH]c3c2CN(C(=O)NC(CN(C)C)c2ccccc2)C3(C)C)c2sccc2n1` (centres undefined), for which the Potency was 3.06 µM (active).
Turning to `OC[C@H]1O[C@@H](n2cnc3c(=S)nc[nH]c32)[C@H](O)[C@@H]1O`, the Potency is 4.85 µM (active).
On the same count and under the same terms, for `COC(C(=O)N1Cc2[nH]nc(NC(=O)c3ccc(N4CCN(C)CC4)cc3)c2C1)c1ccccc1` (centres undefined) the value was 7.69 µM (active); for `O=c1[nH]c(=O)n([C@H]2C[C@H](O)[C@@H](CO)O2)cc1C(F)(F)F`, 9.68 µM (active).
Turning to `COc1cc2c(Oc3ccc(-c4cnc(Nc5ccc(F)cc5)n(C)c4=O)cc3F)ccnc2cc1OCCCN1CCOCC1`, the “activity change, negative = viability loss” value was -12.5% (inactive).
As to `CC[C@@]1(O)C(=O)OCc2c1cc1n(c2=O)Cc2c-1nc1ccccc1c2/C=N/OC(C)(C)C`, the Potency was 0.153 µM (active).
Turning to `COc1ccc(-c2cc3nccn3c(Nc3ncccc3C(N)=O)n2)cc1OC`, the “activity change, negative = viability loss” value is 1.41% (inactive).
Take `NCCOc1cc(C(=O)Nc2cc(OCCN)c3ccccc3n2)nc(C(=O)Nc2cc(OCCN)c3ccccc3n2)c1`: the Potency is 30.6 µM (active).
With `CCN[C@H]1C[C@H](C)S(=O)(=O)c2sc(S(N)(=O)=O)cc21`, the “activity change, negative = viability loss” value is 34.2% (inactive).
Same read-out and setting: with `CN(C)c1ccc(-c2nc3ncc(Cl)c(N4CCN(CC(=O)Nc5nccs5)CC4)c3[nH]2)cc1` the figure was -25.2% [at 19.5 µM] (inactive).
In the case of `CCN(CC)CCOc1ccc(/C(=C(\Cl)c2ccccc2)c2ccccc2)cc1`, the Potency was 112 µM (active).
Regarding `Cc1ccc(C(=O)N(CCCN)C(c2nc3cc(Cl)ccc3c(=O)n2Cc2ccccc2)C(C)C)cc1` (centres undefined), the Potency is 27.3 µM (active).
The same measure, in the same setting: with `CC(C)C[C@H](NC(=O)[C@H](CCc1ccccc1)NC(=O)CN1CCOCC1)C(=O)N[C@@H](Cc1ccccc1)C(=O)N[C@@H](CC(C)C)C(=O)[C@@]1(C)CO1` the figure was 9.68 µM (active).
